Laboratory results reported in paper PMC6451091, “NextPBM: a platform to study cell-specific transcription factor binding and cooperativity”.
Over roughly 3,700 sequences, “z-score” has its median near 4; the highest 2% begin near 8.4. The entries come from a sample that favours the highest values as a whole.

Assays:
PU.1 (IVT) [1] = molecular target: PU.1 (IVT) (UniProt P17947 1-270); assay: protein-binding microarray (PBM); 20 mM HEPES pH 7.9, 100 mM NaCl, 1 mM DTT, 0.2 mg/mL BSA, 0.02% Triton X-100, 2% milk, 0.4 mg/mL salmon testes DNA; 1 h; temperature not stated; high values mean tight binding; settings: dsDNA, one strand shown
In short: (§1)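 Untagged full-length PU.1 was produced by coupled human in vitro transcription/translation and incubated for 1 h on custom double-stranded DNA microarrays in HEPES pH 7.9 containing 100 mM NaCl, 2% milk and salmon testes DNA. Each array carried 20-bp genomic sites and single-nucleotide variants, with 10 probes per site (5 per orientation). Bound protein was detected with anti-PU.1 followed by a fluorescent secondary antibody. Binding values are z-scores calculated from scanned fluorescence after linear-regression normalisation.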

PU.1 (IVT) [2] = molecular target: PU.1 (IVT) (UniProt P17947 1-270); assay: as above; settings: dsDNA, one strand shown; remark: listed apart in the source
In short: as §1

| Sequence | binding signal (PU.1 (IVT) [1]) [z-score] | binding signal (PU.1 (IVT) [2]) [z-score] |
| --- | --- | --- |
| GCCTAGCACAAAAAGAGGAAGTCTTTTATGTGCTAGGTCTTGATTCGCTTGACGCTGCTG |  | 8.71 |
| GCCTAGCACAAAAAGAGGAAGTCCTATTTGTGCTAGGTCTTGATTCGCTTGACGCTGCTG |  | 8.54 |
| GCCTAGCACAAAAAGAGGAAGAGAGAAAAGTGCTAGGTCTTGATTCGCTTGACGCTGCTG | 5.63 |  |
| GCCTAGCACTAAAGAGGGAAGTGGGAGCCGTGCTAGGTCTTGATTCGCTTGACGCTGCTG |  | 3.74 |
| GCCTAGCACAAAAAGAGGAAGTGCTACTTGTGCTAGGTCTTGATTCGCTTGACGCTGCTG |  | 8.88 |
| GCCTAGCACAAAAACAGGAACTGGCCAGGGTGCTAGGTCTTGATTCGCTTGACGCTGCTG | 5.89 |  |
| GCCTAGCACCAGAAAAGGAAGTAAGCCACGTGCTAGGTCTTGATTCGCTTGACGCTGCTG |  | 3.98 |
| GCCTAGCACAATATGAGGAAGTGCTCTAGGTGCTAGGTCTTGATTCGCTTGACGCTGCTG | 6.67 |  |
| GCCTAGCACAGAAAAAGGAAGTGAGCAAAGTGCTAGGTCTTGATTCGCTTGACGCTGCTG | 5.53 |  |
| GCCTAGCACTGAAAGAGGAACTCTCACATGTGCTAGGTCTTGATTCGCTTGACGCTGCTG |  | 4.89 |
| GCCTAGCACCAAAAAGGGAAGTGCATGCTGTGCTAGGTCTTGATTCGCTTGACGCTGCTG |  | 6.52 |
| GCCTAGCACGAAAAGAGGATGTGGATCTGGTGCTAGGTCTTGATTCGCTTGACGCTGCTG | 3.52 |  |
| GCCTAGCACAAAAAGAGGAAGAGGAATAGGTGCTAGGTCTTGATTCGCTTGACGCTGCTG | 5.98 |  |
| GCCTAGCACAAAAAGAGGAAGTGCTTTTCGTGCTAGGTCTTGATTCGCTTGACGCTGCTG |  | 8.49 |
| GCCTAGCACGGAAGAAGGAAGTGGGGGCCGTGCTAGGTCTTGATTCGCTTGACGCTGCTG |  | 3.66 |
| GCCTAGCACACAAAGAGGAAGTCCCATTTGTGCTAGGTCTTGATTCGCTTGACGCTGCTG |  | 7.29 |
| GCCTAGCACGAAAAGAGGAAGTCACATTGGTGCTAGGTCTTGATTCGCTTGACGCTGCTG |  | 8.32 |
| GCCTAGCACAAAAAGAGGAAGTACATTAAGTGCTAGGTCTTGATTCGCTTGACGCTGCTG |  | 8.68 |
| GCCTAGCACAAAAAGAGGAAGTCGTTTTCGTGCTAGGTCTTGATTCGCTTGACGCTGCTG |  | 8.57 |
| GCCTAGCACGAAAAGAGGAAGTCAAATTAGTGCTAGGTCTTGATTCGCTTGACGCTGCTG |  | 8.43 |
| GCCTAGCACAAAAAAAGGAAGTACAGTAAGTGCTAGGTCTTGATTCGCTTGACGCTGCTG |  | 6.54 |
| GCCTAGCACAAAAAGAGGAAGAGAAACTTGTGCTAGGTCTTGATTCGCTTGACGCTGCTG |  | 6.04 |

| Sequence | binding signal (PU.1 (IVT) [1]) [z-score] | binding signal (PU.1 (IVT) [2]) [z-score] |
| --- | --- | --- |
| GCCTAGCACAAAAAGGGGAAGTCATCTATGTGCTAGGTCTTGATTCGCTTGACGCTGCTG |  | 8.05 |
| GCCTAGCACGCTAAGAGGAAGTCCTCTGTGTGCTAGGTCTTGATTCGCTTGACGCTGCTG | 5.07 |  |
| GCCTAGCACAGCATGAGGAAGTGTCAGATGTGCTAGGTCTTGATTCGCTTGACGCTGCTG | 4.45 |  |
| GCCTAGCACCAAATTAGGAACTGATGCGGGTGCTAGGTCTTGATTCGCTTGACGCTGCTG | 2.14 |  |
| GCCTAGCACAAAAACAGGAAGTCCTATTCGTGCTAGGTCTTGATTCGCTTGACGCTGCTG |  | 7.91 |
| GCCTAGCACGAAAAGAGGAAGTCACATTAGTGCTAGGTCTTGATTCGCTTGACGCTGCTG |  | 8.62 |
| GCCTAGCACCAAAAGAGGAAGTCATTTATGTGCTAGGTCTTGATTCGCTTGACGCTGCTG |  | 8.11 |
| GCCTAGCACGCAGGGAGGAAGTGGGGAAGGTGCTAGGTCTTGATTCGCTTGACGCTGCTG | 3.42 |  |
| GCCTAGCACGATTTGAGGAAATGAAACTTGTGCTAGGTCTTGATTCGCTTGACGCTGCTG | 3.79 |  |
| GCCTAGCACGAGAAGAGGAAGTCAAATAAGTGCTAGGTCTTGATTCGCTTGACGCTGCTG | 5.64 |  |
| GCCTAGCACAAAAAGAGGAAGTCAAATTGGTGCTAGGTCTTGATTCGCTTGACGCTGCTG |  | 8.3 |
| GCCTAGCACAAAAAGAGGAAGTGAGATGGGTGCTAGGTCTTGATTCGCTTGACGCTGCTG |  | 8.88 |
| GCCTAGCACATAAAAGGGAAGTGGGGCATGTGCTAGGTCTTGATTCGCTTGACGCTGCTG | 5.38 |  |
| GCCTAGCACGATAAGAGGAACTGTAAGCTGTGCTAGGTCTTGATTCGCTTGACGCTGCTG |  | 3.92 |
| GCCTAGCACTGAGAGGAGAAGTGAAACCCGTGCTAGGTCTTGATTCGCTTGACGCTGCTG |  | 1.26 |
| GCCTAGCACAAAAAAAGGAAGTGGAATTAGTGCTAGGTCTTGATTCGCTTGACGCTGCTG |  | 6.73 |
| GCCTAGCACTTGAAAAGGAAGTGCAACAAGTGCTAGGTCTTGATTCGCTTGACGCTGCTG |  | 2.73 |
| GCCTAGCACTCAAAGAGGAAGTGACATTTGTGCTAGGTCTTGATTCGCTTGACGCTGCTG |  | 7.03 |
| GCCTAGCACAAAAAGAGGAAGTGGTTGTCGTGCTAGGTCTTGATTCGCTTGACGCTGCTG |  | 8.71 |
| GCCTAGCACGAAAAGAGGAAGTCAGATTAGTGCTAGGTCTTGATTCGCTTGACGCTGCTG |  | 8.07 |
| GCCTAGCACGGAAAGTGGAACTGAAACTTGTGCTAGGTCTTGATTCGCTTGACGCTGCTG | 1.93 |  |
| GCCTAGCACAAAAGGAGGAAGTGGTTACAGTGCTAGGTCTTGATTCGCTTGACGCTGCTG | 6.37 |  |

| Sequence | binding signal (PU.1 (IVT) [1]) [z-score] | binding signal (PU.1 (IVT) [2]) [z-score] |
| --- | --- | --- |
| GCCTAGCACAAAAAGAGGAAGGGACCCAAGTGCTAGGTCTTGATTCGCTTGACGCTGCTG |  | 5.29 |
| GCCTAGCACGAAAGAGGGAAGTGGGCATAGTGCTAGGTCTTGATTCGCTTGACGCTGCTG |  | 4.48 |
| GCCTAGCACTTAAAGAGGAAGAGCATCTTGTGCTAGGTCTTGATTCGCTTGACGCTGCTG | 3.21 |  |
| GCCTAGCACAAAAAGCGGAAGTGCAAAAGGTGCTAGGTCTTGATTCGCTTGACGCTGCTG |  | 8.5 |
| GCCTAGCACATTTCTGGGAAGTGAAACTAGTGCTAGGTCTTGATTCGCTTGACGCTGCTG | 1.93 |  |
| GCCTAGCACAAAAGGAGGAAGTGATGATGGTGCTAGGTCTTGATTCGCTTGACGCTGCTG | 6.55 |  |
| GCCTAGCACGATAGCAGGAAGTGAAACTAGTGCTAGGTCTTGATTCGCTTGACGCTGCTG | 3.14 |  |
| GCCTAGCACAAAAAGAGGAAGTGACTTCAGTGCTAGGTCTTGATTCGCTTGACGCTGCTG |  | 8.34 |
| GCCTAGCACAAGAGGAGGAAGTGAGAGAGGTGCTAGGTCTTGATTCGCTTGACGCTGCTG |  | 4.33 |
| GCCTAGCACGAAAAAGGGAACTGGTTGGGGTGCTAGGTCTTGATTCGCTTGACGCTGCTG |  | 5.22 |
| GCCTAGCACAAAAAGAGGAAGAGGCGCTTGTGCTAGGTCTTGATTCGCTTGACGCTGCTG |  | 5.63 |
| GCCTAGCACAAAAAAAGGAAGTGCTCAAGGTGCTAGGTCTTGATTCGCTTGACGCTGCTG | 6.42 |  |
| GCCTAGCACAAAAAGAGGAAGTGGTACAAGTGCTAGGTCTTGATTCGCTTGACGCTGCTG |  | 8.76 |
| GCCTAGCACAAAAAAAGGAAGTGAGATAAGTGCTAGGTCTTGATTCGCTTGACGCTGCTG |  | 6.74 |
| GCCTAGCACAAAAAGAGGAAGTGATGATGGTGCTAGGTCTTGATTCGCTTGACGCTGCTG |  | 9.07 |
| GCCTAGCACTGAGAGGAGAAGTGAAATCTGTGCTAGGTCTTGATTCGCTTGACGCTGCTG | 1.39 |  |
| GCCTAGCACAAAAGAAGGAAGTGGTTTATGTGCTAGGTCTTGATTCGCTTGACGCTGCTG | 6.15 |  |
| GCCTAGCACAAAAAGAGGAAGGGTGGCTGGTGCTAGGTCTTGATTCGCTTGACGCTGCTG | 4.91 |  |
| GCCTAGCACAAAAAAAGGAAGTCAAAGTCGTGCTAGGTCTTGATTCGCTTGACGCTGCTG |  | 6.75 |
| GCCTAGCACAAAAAGAGGAAGTCAAATTAGTGCTAGGTCTTGATTCGCTTGACGCTGCTG |  | 8.57 |
| GCCTAGCACAAAAGAGGGAAGTGACATTCGTGCTAGGTCTTGATTCGCTTGACGCTGCTG | 5.89 |  |
| GCCTAGCACAATAAGAGGAAGTCAAAATAGTGCTAGGTCTTGATTCGCTTGACGCTGCTG | 6.65 |  |

| Sequence | binding signal (PU.1 (IVT) [1]) [z-score] | binding signal (PU.1 (IVT) [2]) [z-score] |
| --- | --- | --- |
| GCCTAGCACGAAATGAGGAAGTCAAATTAGTGCTAGGTCTTGATTCGCTTGACGCTGCTG |  | 7.71 |
| GCCTAGCACGCAAAGAGGAAGTGACTCAAGTGCTAGGTCTTGATTCGCTTGACGCTGCTG |  | 6.81 |
| GCCTAGCACGAAAGGAGGAAGTGAAACTGGTGCTAGGTCTTGATTCGCTTGACGCTGCTG | 6.19 |  |
| GCCTAGCACTTACACAGGAAGTGCTGGCAGTGCTAGGTCTTGATTCGCTTGACGCTGCTG | 2.14 |  |
| GCCTAGCACAAAAAAAGGAAGTGGTGGTTGTGCTAGGTCTTGATTCGCTTGACGCTGCTG |  | 6.87 |
| GCCTAGCACAAAAAAAGGAAGTGGTAGCAGTGCTAGGTCTTGATTCGCTTGACGCTGCTG |  | 6.75 |
| GCCTAGCACCGAATGAGGAACTGATGCGGGTGCTAGGTCTTGATTCGCTTGACGCTGCTG | 5.03 |  |
| GCCTAGCACTATTTGAGGAAGTGTGAGAAGTGCTAGGTCTTGATTCGCTTGACGCTGCTG |  | 5.91 |
| GCCTAGCACAACAAGAGGAAGTGGCTTTCGTGCTAGGTCTTGATTCGCTTGACGCTGCTG |  | 5.51 |
| GCCTAGCACAAAATGAGGAAGTCATTCTTGTGCTAGGTCTTGATTCGCTTGACGCTGCTG |  | 8.35 |
| GCCTAGCACAAAAAGAGGAAGTCATTCTTGTGCTAGGTCTTGATTCGCTTGACGCTGCTG |  | 8.71 |
| GCCTAGCACACAAAGGGGAAGTGCTAGGGGTGCTAGGTCTTGATTCGCTTGACGCTGCTG | 6.35 |  |
| GCCTAGCACGCAGAGAGGAAGTGTGAATGGTGCTAGGTCTTGATTCGCTTGACGCTGCTG | 3.72 |  |
| GCCTAGCACAGGAGGAGGAAGTGGGGGGAGTGCTAGGTCTTGATTCGCTTGACGCTGCTG |  | 4.05 |
| GCCTAGCACTGATAGAGGAAGTGCAACCAGTGCTAGGTCTTGATTCGCTTGACGCTGCTG | 4.92 |  |
| GCCTAGCACCAAATGAGGAATTGATGCGGGTGCTAGGTCTTGATTCGCTTGACGCTGCTG | 2.8 |  |
| GCCTAGCACGAAAAGAGGAAGTCAAAATAGTGCTAGGTCTTGATTCGCTTGACGCTGCTG |  | 8.29 |
| GCCTAGCACAAAAAGAGGAAGTCAAATAAGTGCTAGGTCTTGATTCGCTTGACGCTGCTG |  | 8.51 |
| GCCTAGCACAAAAAGAGGAAGTGACTCACGTGCTAGGTCTTGATTCGCTTGACGCTGCTG |  | 8.49 |
| GCCTAGCACAAAAATAGGAAATGAAAGTAGTGCTAGGTCTTGATTCGCTTGACGCTGCTG | 3 |  |
